This is a sample that favours compounds with a hit; in the whole collection about 1.6% have one here.
KCNQ2 inh: KCNQ2 (rat) channel inhibition; CHO-K1 KCNQ2, FluxOR thallium flux, 20 min; active compounds read low; B-score at 10 µM; 310,000 compounds, 1.1% hits;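 active means fluorescence ratio B-score at most minus 3 library SDs, with starting brightness B-score within 2 library SDs, cut at about -5.5 in these data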
Target sequence (O88943 whole entry, looked up): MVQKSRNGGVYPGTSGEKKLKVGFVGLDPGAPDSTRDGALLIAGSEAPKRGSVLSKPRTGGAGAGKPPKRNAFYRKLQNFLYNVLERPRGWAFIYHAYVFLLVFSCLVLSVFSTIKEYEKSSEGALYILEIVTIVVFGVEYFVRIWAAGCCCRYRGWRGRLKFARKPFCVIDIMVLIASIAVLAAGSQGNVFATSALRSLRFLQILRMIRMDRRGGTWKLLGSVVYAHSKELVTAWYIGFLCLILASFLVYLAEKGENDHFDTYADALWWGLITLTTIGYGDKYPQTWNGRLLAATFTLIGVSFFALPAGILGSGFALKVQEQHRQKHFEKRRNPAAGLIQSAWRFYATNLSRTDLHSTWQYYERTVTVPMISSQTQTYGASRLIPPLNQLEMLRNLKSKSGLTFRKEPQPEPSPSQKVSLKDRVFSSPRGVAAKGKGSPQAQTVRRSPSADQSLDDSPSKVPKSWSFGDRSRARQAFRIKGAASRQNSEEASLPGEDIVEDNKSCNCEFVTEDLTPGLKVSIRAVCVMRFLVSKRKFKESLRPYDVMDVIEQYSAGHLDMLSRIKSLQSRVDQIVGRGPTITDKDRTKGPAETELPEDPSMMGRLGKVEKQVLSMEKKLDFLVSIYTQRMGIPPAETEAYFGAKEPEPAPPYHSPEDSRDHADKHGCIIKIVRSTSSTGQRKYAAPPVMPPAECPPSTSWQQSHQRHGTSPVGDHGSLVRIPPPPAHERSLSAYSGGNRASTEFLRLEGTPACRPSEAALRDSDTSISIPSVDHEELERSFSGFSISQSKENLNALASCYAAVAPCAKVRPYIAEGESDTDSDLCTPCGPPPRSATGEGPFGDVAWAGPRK
KCNQ2 enhance: enhances the rat KCNQ2 potassium channel. O88943. CHO-K1 KCNQ2, FluxOR thallium flux fluorescence; active compounds read high. B-score at 10 µM. 310,000 compounds, 0.54% hits. AID 2239;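 active means fluorescence ratio B-score at least 3 SD of library B-scores, with initial fluorescence B-score within 3 of them, cut at about 5.3 in these data; same plate scores as AID 2156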;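 further: B-score of peak minus minimum over baseline fluorescence ratio after K+ and Tl+ stimulus; positive B-score means potentiation of KCNQ2 with more thallium influx and brighter signal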
* marks the source's active call; other numbers are inactive results; i = inactive; x = no result shown.

SMILES	KCNQ2 inh	KCNQ2 enhance
O=C(CSC1CCCCC1)Nc1ccccc1Br	i	6.89*
COc1cccc(CNC(=S)NC2CC2)c1	i	x
CCOC(=O)NNC(=O)c1[nH]c2ccc(Br)cc2c1-c1ccccc1	-6.83*	-6.83
CCCCCC(=O)N/N=C/c1ccco1	i	7.16*
Cc1nc(OCC(=O)c2ccc(Cl)cc2)c(C#N)c2c1COC(C)(C)C2	i	0.81
COc1cc(C(=O)NCc2nnc(SCC(=O)NC3CCCC3)o2)cc(OC)c1OC	i	x
CC(C)(C)C(=O)OCc1nc(-c2ccc(C(F)(F)F)cc2)cs1	-5.59*	-5.59
CN(C)c1ccc(/C=C/c2nc3ccccc3c(=O)n2CCO)cc1	-5.95*	-5.95
O=C(Nc1cccc(F)c1)N1CC=C(c2ccc(Cl)cc2)CC1	-6.58*	-6.58
CNC(=O)CSc1nnc(-c2ccncc2)n1Cc1ccccc1	i	x
CCc1ccc(-c2cc(C(=O)NCCCn3ccnc3)c3ccccc3n2)s1	-8.18*	-8.18
Oc1ccc2ccccc2c1C=Nc1ccccc1Br	i	x
COc1ccc(NC(=S)NCc2ccccc2)c(OC)c1	i	0.32
O=C(c1cccc(F)c1)N1CCC(c2nc3ccccc3s2)CC1	i	0.82
Cc1ccc(O)c(C2=Nc3ccccc3N=C(c3cccs3)C2)c1	-5.59*	-5.59
CC1(C)C2CCC1(C)C(OC(=O)CC(=O)O)C2 (centres undefined)	-8.22*	-8.22
O=C(NCCNCc1ccc(F)cc1)c1ccco1	i	1.18
COCCNC(=O)c1cccc(OC2CCN(Cc3ccc(Cl)c(F)c3)CC2)c1	i	x
CCN1CCN(CCNC(=O)c2ccc(CS(=O)c3ccc(Br)cc3)o2)CC1 (centres undefined)	i	5.61*
CCOC(=O)C1=C(C)N=c2s/c(=C\c3ccc(OCC(=O)O)cc3)c(=O)n2C1c1ccccc1OC (centres undefined)	i	1.09
c1cnc(SCCOc2cccc3ccccc23)nc1	i	x
C[C@@H](C(=O)Nc1ccc2ccccc2c1)[C@H]1C[C@]1(C)[C@H](NC(=O)OCc1ccccc1)c1ccccc1	-5.89*	-5.89
COCCNc1ccc([N+](=O)[O-])cc1C(=O)Nc1cccc(C)n1	i	x
CCOc1ccc2[nH]c(=O)c(C(c3nnnn3Cc3ccco3)N3CCC(C)CC3)cc2c1 (centres undefined)	i	0.94
CCOC(=O)c1n[nH]c2ccccc12	i	1.32
SMILES	KCNQ2 inh	KCNQ2 enhance
COc1cc2c(cc1NC(=O)COC(=O)/C=C/c1ccc([N+](=O)[O-])cc1)oc1ccccc12	i	x
O=C(CP(=O)(c1ccccc1)c1ccccc1)N/N=C/c1cc(Br)cc(Br)c1O	i	0.74
CCC(=O)c1cn([C@@H](CCC(OC)OC)CC(=O)OC(C)(C)C)cc1CC	i	x
COc1ccccc1NC(=O)Cc1noc(CSc2n[nH]c(N)n2)n1	i	x
NC(=O)CC1C(=O)N(c2ccc(F)cc2)C(=O)N1NC(=O)CCc1ccccc1 (centres undefined)	i	x
COc1cc(Cl)c(C)cc1NC(=O)CNC(C)c1ccccc1OC (centres undefined)	-5.85*	-5.85
Cc1ccccc1NC(=O)CCC(=O)N/N=C/c1ccncc1	i	1.05
O=C(/C=C/c1ccc(-c2ccccc2[N+](=O)[O-])o1)c1ccc(Br)cc1	-7.22*	-7.22
C/C(=N\NC(=O)COc1ccccc1-c1ccccc1)c1cccnc1	-6.4*	-6.4
Cc1cc(Cl)c(S(N)(=O)=O)cc1OCC(=O)NC1CCCCC1	i	x
CCO/C(C)=N/n1c2nc3ccccc3nc2c2c(=O)n(Cc3ccccc3Cl)c(C)nc21	-8.38*	-8.38
CCOC(=O)Cn1nnc2c(sc3nc4c(c(-c5ccccc5)c32)CCC4)c1=O	i	x
CC1=NN(C(=O)c2ccc(Br)cc2)C(O)(C(F)(F)OC(F)(F)F)C1 (centres undefined)	i	5.7*
CC1CCN(c2ccccc2NC(=O)c2cc([N+](=O)[O-])ccc2N2CCOCC2)CC1	-5.67*	-5.67
Cc1noc(C)c1CSc1ncnc2sc(C)c(C)c12	i	1.15
CC(=O)c1ccc(N2CCN(C(=O)CCCc3nc4ccccc4s3)CC2)cc1	i	1.96
CCC[C@@H](CN[C@@H](CNC)C(C)C)NCCCCc1ccccc1	i	x
O=S(=O)(c1ccc(Cl)c(NC(=S)Nc2ccccc2N2CCOCC2)c1)N1CCOCC1	i	0.82
O=C(COC(=O)c1ccc(F)c(S(=O)(=O)N2CCCCC2)c1)NCc1ccc(F)cc1	i	x
CCn1c(CNC(=O)c2cccs2)n[nH]c1=S	i	x
COc1ccc(NC(=O)C(c2ccc(Cl)cc2)C(C)C)cn1 (centres undefined)	i	1.53

Screening data from PubChem BioAssay.
